In PubChem BioAssay (Tox21):
Values joined by “and” are separate entries in the source; they are usually repeats but may differ in a detail not shown here. Identical values can stand only once. Inconclusive results are not listed. Entries that show only a call come without a potency. More than one record can exist for a structure, and the calls need not agree. Active and inactive are the calls of the source. The call rests on the fitted dose curve; in most records, active means well fitted curve in the direction sought with a large enough effect in the repeat runs; inconclusive means weak or mixed curves; inactive means no such curve, though single readings can be large; an effect the other way counts as inactive or inconclusive.

Legend:
[1] = A CellTox Green Cytotoxicity Assay to monitor cytotoxicity in HEK293 cells - 40 hour (AID 1224871); further: nearly all actives have a fitted effect of over 45% in size; further: potency means the concentration at half of the fitted maximal effect
Method in brief: (§1)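 Tox21 screen in HEK293: membrane-impermeant cyanine dye fluoresces on binding dead-cell DNA; compound pinned 5 h post-seeding, plates held at 37 C, signal read repeatedly through 40 h.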

[2] = qHTS RealTime-Glo MT Cell Viability Assay in HEK293 cells - 16 hour (AID 1224872); further: nearly all actives have a fitted effect of over 50% in size; further: potency means the concentration at half of the fitted maximal effect
Method in brief: (§2)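 Quantitative high-throughput screen of the Tox21 10K library in HEK293: cells and RealTime-Glo reagents plated together, compound added at 5 h, luminescence monitored through 40 h at 37 C.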

[3] = qHTS RealTime-Glo MT Cell Viability Assay in HepG2 cells - 8 hour (AID 1224873); further: nearly all actives have a fitted effect of over 55% in size
Method in brief: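 HepG2 cells mixed with RealTime-Glo MT reagents (NanoLuc plus cell-permeant prosubstrate) were seeded at 600 cells/well, incubated 5 h at 37 C/5% CO2, then pinned with compounds in DMSO; nonlytic luminescence tracked viability during 40 h treatment.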

[4] = qHTS RealTime-Glo MT Cell Viability Assay in HEK293 cells - 40 hour (AID 1224874); details: RealTime-Glo luminescence; max response: stronger effect = lower value; further: nearly all actives have a fitted effect of over 50% in size; further: potency means the concentration at half of the fitted maximal effect
Method in brief: (§3)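 HEK293 + NanoLuc + prosubstrate, 600 cells/well; 5 h, 37 C/5% CO2; compound 23 nL in DMSO by pintool; 37 C; luminescence read at 0, 8, 16, 24, 32 and 40 h time points.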

[5] = A CellTox Green Cytotoxicity Assay to monitor cytotoxicity in HEK293 cells - 24 hour (AID 1224875); further: series mostly up to about 77 µM; nearly all actives have a fitted effect of over 45% in size
Method in brief: as §1

[6] = A CellTox Green Cytotoxicity Assay to monitor cytotoxicity in HepG2 cells - 16 hour (AID 1224876); further: nearly all actives have a fitted effect of over 45% in size
Method in brief: (§4)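 Measurements at 0, 8, 16, 24, 32 and 40 h of treatment captured CellTox Green fluorescence in HepG2 cells that had been co-plated with reagent and preincubated 5 h at 37 C/5% CO2.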

[7] = qHTS RealTime-Glo MT Cell Viability Assay in HepG2 cells - 32 hour (AID 1224877); further: nearly all actives have a fitted effect of over 55% in size; further: potency means the concentration at half of the fitted maximal effect
Method in brief: (§5)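 Compound treatment began 5 h after plating HepG2 cells (600/well) with NanoLuc luciferase and prosubstrate. Plates stayed at 37 C for 40 h; luminescence was captured at six time points, 0 h through 40 h.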

[8] = A CellTox Green Cytotoxicity Assay to monitor cytotoxicity in HepG2 cells - 24 hour (AID 1224878); further: nearly all actives have a fitted effect of over 45% in size
Method in brief: as §4

[9] = A CellTox Green Cytotoxicity Assay to monitor cytotoxicity in HepG2 cells - 40 hour (AID 1224879); further: nearly all actives have a fitted effect of over 40% in size; further: potency means the concentration at half of the fitted maximal effect
Method in brief: as §4

[10] = qHTS RealTime-Glo MT Cell Viability Assay in HEK293 cells - 0 hour (AID 1224880)
Method in brief: as §3

[11] = A CellTox Green Cytotoxicity Assay to monitor cytotoxicity in HEK293 cells - 32 hour (AID 1224881); further: nearly all actives have a fitted effect of over 40% in size; further: potency means the concentration at half of the fitted maximal effect
Method in brief: as §1

[12] = A CellTox Green Cytotoxicity Assay to monitor cytotoxicity in HepG2 cells - 0 hour (AID 1224882); further: nearly all actives have a fitted effect of over 35% in size
Method in brief: as §4

[13] = A CellTox Green Cytotoxicity Assay to monitor cytotoxicity in HEK293 cells - 8 hour (AID 1224884); further: nearly all actives have a fitted effect of over 35% in size
Method in brief: as §1

[14] = qHTS RealTime-Glo MT Cell Viability Assay in HepG2 cells - 16 hour (AID 1224885); further: nearly all actives have a fitted effect of over 50% in size
Method in brief: as §5

[15] = qHTS RealTime-Glo MT Cell Viability Assay in HEK293 cells - 24 hour (AID 1224886); further: nearly all actives have a fitted effect of over 50% in size; further: potency means the concentration at half of the fitted maximal effect
Method in brief: as §2

[16] = qHTS RealTime-Glo MT Cell Viability Assay in HEK293 cells - 8 hour (AID 1224887); further: nearly all actives have a fitted effect of over 50% in size; further: potency means the concentration at half of the fitted maximal effect
Method in brief: as §3

[17] = A CellTox Green Cytotoxicity Assay to monitor cytotoxicity in HEK293 cells - 16 hour (AID 1224888); further: nearly all actives have a fitted effect of over 35% in size
Method in brief: as §1

[18] = qHTS RealTime-Glo MT Cell Viability Assay in HepG2 cells - 0 hour (AID 1224889); further: nearly all actives have a fitted effect of over 50% in size
Method in brief: as §5

[19] = A CellTox Green Cytotoxicity Assay to monitor cytotoxicity in HepG2 cells - 8 hour (AID 1224890); further: nearly all actives have a fitted effect of over 45% in size
Method in brief: as §4

[20] = A CellTox Green Cytotoxicity Assay to monitor cytotoxicity in HepG2 cells - 32 hour (AID 1224883); further: nearly all actives have a fitted effect of over 50% in size
Method in brief: as §4

CCCOCCO
Potency [1]: inactive | Potency [2]: inactive | Potency [3]: inactive | max response [4]: 2.92% (inactive) and 1.86% (inactive) | Potency [5]: inactive | Potency [6]: inactive | Potency [7]: inactive | Potency [8]: inactive | Potency [9]: inactive | Potency [10]: inactive | Potency [11]: inactive | Potency [12]: inactive | Potency [13]: inactive | Potency [14]: inactive | Potency [15]: inactive | Potency [16]: inactive | Potency [17]: inactive | Potency [18]: inactive | Potency [19]: inactive

CCc1cccc2c3c([nH]c12)C(CC)(CC(=O)O)OCC3 (centres undefined)
Potency [1]: inactive | Potency [2]: inactive | Potency [3]: inactive | max response [4]: 0.853% (inactive) and 0.265% (inactive) | Potency [5]: inactive | Potency [6]: inactive | Potency [7]: inactive | Potency [8]: inactive | Potency [9]: inactive | Potency [10]: inactive | Potency [12]: inactive | Potency [20]: inactive | Potency [13]: inactive | Potency [14]: inactive | Potency [15]: inactive | Potency [16]: inactive | Potency [17]: inactive | Potency [18]: inactive | Potency [19]: inactive

CC(=O)Nc1ccc2c(c1)Cc1cc(NC(C)=O)ccc1-2
Potency [1]: inactive | Potency [2]: inactive | Potency [3]: inactive | max response [4]: 1.79% (inactive) and 3.64% (inactive) | Potency [5]: inactive | Potency [6]: inactive | Potency [7]: inactive | Potency [8]: inactive | Potency [9]: inactive | Potency [10]: inactive | Potency [11]: inactive | Potency [12]: inactive | Potency [20]: inactive | Potency [13]: inactive | Potency [15]: inactive | Potency [16]: inactive | Potency [17]: inactive | Potency [18]: inactive | Potency [19]: inactive

Oc1c(Cl)ccc(Cl)c1Cl
Potency [1]: inactive | Potency [2]: inactive | Potency [3]: inactive | max response [4]: -14% (inactive) and -18.1% (inactive) | Potency [5]: inactive | Potency [6]: inactive | Potency [7]: inactive | Potency [8]: inactive | Potency [9]: inactive | Potency [10]: inactive | Potency [11]: inactive | Potency [12]: inactive | Potency [13]: inactive | Potency [15]: inactive | Potency [16]: inactive | Potency [17]: inactive | Potency [18]: inactive | Potency [19]: inactive

NCCN
Potency [1]: inactive | Potency [2]: inactive | Potency [3]: inactive | max response [4]: 7.37% (inactive) and 0.29% (inactive) | Potency [5]: inactive | Potency [6]: inactive | Potency [7]: inactive and 21.9 µM (active) | Potency [8]: inactive | Potency [9]: inactive | Potency [10]: inactive | Potency [11]: inactive | Potency [12]: inactive | Potency [20]: inactive | Potency [13]: inactive | Potency [14]: inactive | Potency [15]: inactive | Potency [17]: inactive | Potency [18]: inactive | Potency [19]: inactive

Cc1ccc(/C(=C\CN2CCCC2)c2ccccn2)cc1
Potency [1]: inactive | Potency [2]: inactive | Potency [3]: inactive | max response [4]: -3.85% (inactive) | Potency [5]: inactive | Potency [6]: inactive | Potency [7]: inactive | Potency [8]: inactive | Potency [9]: inactive | Potency [10]: inactive | Potency [11]: inactive | Potency [12]: inactive | Potency [13]: inactive | Potency [15]: inactive | Potency [17]: inactive | Potency [18]: inactive | Potency [19]: inactive

CC1(C)OC(=O)NC1=O
Potency [1]: inactive | Potency [2]: inactive | Potency [3]: inactive | max response [4]: -4.09% (inactive) and 7.44% (inactive) | Potency [5]: inactive | Potency [6]: inactive | Potency [7]: inactive | Potency [8]: inactive | Potency [9]: inactive | Potency [10]: inactive | Potency [11]: inactive | Potency [12]: inactive | Potency [20]: inactive | Potency [13]: inactive | Potency [15]: inactive | Potency [16]: inactive | Potency [17]: inactive | Potency [18]: inactive | Potency [19]: inactive

CCCCCCOCCOCCO
Potency [1]: inactive | Potency [2]: inactive | Potency [3]: inactive | max response [4]: 4% (inactive) and -0.302% (inactive) | Potency [5]: inactive | Potency [6]: inactive | Potency [7]: inactive | Potency [8]: inactive | Potency [9]: inactive | Potency [10]: inactive | Potency [11]: inactive | Potency [13]: inactive | Potency [14]: inactive | Potency [15]: inactive | Potency [16]: inactive | Potency [17]: inactive | Potency [18]: inactive | Potency [19]: inactive

CCOC(=O)C(C)Oc1ccc(Oc2cnc3cc(Cl)ccc3n2)cc1 (centres undefined)
Potency [1]: inactive and 1.29 µM (active) | Potency [2]: 20 µM (active) and 20.5 µM (active) | Potency [3]: inactive | Potency [4]: 44.7 µM (active) | max response [4]: -24.7% (inactive) | Potency [5]: inactive | Potency [6]: inactive | Potency [7]: inactive | Potency [8]: inactive | Potency [9]: inactive | Potency [10]: inactive | Potency [11]: inactive | Potency [20]: inactive | Potency [13]: inactive | Potency [14]: inactive | Potency [15]: 22.4 µM (active) and 36.4 µM (active) | Potency [16]: 14.1 µM (active) and 16.3 µM (active) | Potency [17]: inactive | Potency [18]: inactive | Potency [19]: inactive

C=C[C@H]1CN2CC[C@H]1C[C@H]2[C@H](O)c1ccnc2ccc(OC)cc12
Potency [1]: inactive | Potency [2]: inactive | Potency [3]: inactive | max response [4]: -26.3% (inactive) and -11.8% (inactive) | Potency [5]: inactive | Potency [6]: inactive | Potency [7]: inactive | Potency [8]: inactive | Potency [9]: inactive | Potency [10]: inactive | Potency [11]: inactive | Potency [12]: inactive | Potency [13]: inactive | Potency [14]: inactive | Potency [15]: inactive | Potency [17]: inactive | Potency [18]: inactive | Potency [19]: inactive

Cc1ccc([N+](=O)[O-])c(C)c1
Potency [1]: 24.6 µM (active) and inactive | Potency [2]: 38.9 µM (active) and inactive | Potency [3]: inactive | Potency [4]: 38.9 µM (active) | max response [4]: -10.8% (inactive) | Potency [5]: inactive | Potency [6]: inactive | Potency [7]: inactive | Potency [8]: inactive | Potency [9]: 17.4 µM (active) and inactive | Potency [10]: inactive | Potency [11]: 30.9 µM (active) and inactive | Potency [12]: inactive | Potency [13]: inactive | Potency [15]: 38.9 µM (active) and inactive | Potency [16]: inactive | Potency [17]: inactive | Potency [18]: inactive | Potency [19]: inactive

C=CC(=O)OCCCC
Potency [1]: inactive | Potency [2]: inactive | Potency [3]: inactive | max response [4]: 6.68% (inactive) and 3.94% (inactive) | Potency [5]: inactive | Potency [6]: inactive | Potency [7]: inactive | Potency [8]: inactive | Potency [9]: inactive | Potency [10]: inactive | Potency [11]: inactive | Potency [12]: inactive | Potency [20]: inactive | Potency [13]: inactive | Potency [15]: inactive | Potency [16]: inactive | Potency [17]: inactive | Potency [18]: inactive | Potency [19]: inactive
